Screening data deposited in PubChem by National Center for Advancing Translational Sciences (NCATS).
RORg inh – qHTS for inhibitors of ROR gamma transcriptional activity | Nuclear receptor ROR-gamma (Mus musculus), P51450 | Drosophila S2 Gal4-RORgamma UAS-luciferase reporter, 20 h | Potency, µM (doses to about 53.6 µM), without a hit: top-dose activity change, negative = inhibition, actives largely listed as inhibitors | actives 5.4% (n = 310,000) | AID 2551, 2010; further: potency means the concentration at half of the fitted maximal effect; on the % scale 0 is the no-effect control and ±100 the full control effect; nearly all actives have a fitted effect of over 60% in size
Target sequence (P51450 whole entry, looked up, the tested form may be a part): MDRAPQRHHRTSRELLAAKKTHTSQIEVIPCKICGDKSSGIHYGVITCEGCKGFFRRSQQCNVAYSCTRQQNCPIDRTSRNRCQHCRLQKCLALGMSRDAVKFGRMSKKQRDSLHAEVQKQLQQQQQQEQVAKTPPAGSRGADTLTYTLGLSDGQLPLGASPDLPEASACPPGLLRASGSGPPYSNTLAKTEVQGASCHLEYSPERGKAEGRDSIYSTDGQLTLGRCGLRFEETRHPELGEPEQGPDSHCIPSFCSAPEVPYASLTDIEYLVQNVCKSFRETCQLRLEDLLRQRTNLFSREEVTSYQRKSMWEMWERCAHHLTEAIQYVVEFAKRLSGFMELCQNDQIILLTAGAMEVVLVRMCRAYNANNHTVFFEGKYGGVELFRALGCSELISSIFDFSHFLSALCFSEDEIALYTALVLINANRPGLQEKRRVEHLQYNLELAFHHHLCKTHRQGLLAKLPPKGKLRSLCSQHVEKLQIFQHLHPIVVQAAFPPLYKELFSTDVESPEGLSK
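Drosophila S2 cells stably expressing Gal4-DBD/mouse RORγ fusion under metallothionein promoter plus UAS-luciferase; compound 1 h, then 700 uM CuSO4 induction for 20 h at ambient temperature; inhibition read as reduced luminescence.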
MCF10A rereplic – A quantitative high throughput screen for small molecules that induce DNA re-replication in MCF 10a normal breast cells; MCF 10A DNA re-replication, Hoechst nuclear intensity, 48 h; Potency, µM (highest dose often 46.1 µM), for the others: at the top dose activity, positive = re-replication, most hits filed as activators; actives 2.9% (n = 350,000); further: potency means the concentration at half of the fitted maximal effect; % of control where 0% means no effect; nearly all actives have a fitted effect of over 50% in size
IL-1B inflam inh – qHTS for Inhibitors of Inflammasome Signaling: IL-1-beta AlphaLISA Primary Screen. THP-1 LPS/ATP IL-1B secretion, AlphaLISA, 16 h; hits give low values. AID 743279, 2014. activity change, % at 57.5 µM. actives 4.7% (n = 360,000); in the data active means activity change below about -50%; inconclusive means mostly about -30% to -49%; further: on the % scale 0 is the no-effect control and ±100 the full control effect
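THP-1 cells pretreated 1 hr with compounds (up to 57.5 uM final), then stimulated with LPS (250 ng/mL final) plus ATP (1.25 mM final); secreted IL-1B measured by AlphaLISA after 16 hr, decreased signal indicating inhibition.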
SW480 rereplic – A quantitative high throughput screen for small molecules that induce DNA re-replication in SW480 colon adenocarcinoma cells | actives 1.8% (n = 340,000) | Potency, µM (doses to about 46.1 µM), inactives show top-dose re-replication activation, hits mostly activators | SW480 DNA re-replication, Hoechst DNA content imaging, 48 h; further: potency means the concentration at half of the fitted maximal effect; % of control where 0% means no effect; nearly all actives have a fitted effect of over 55% in size
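DNA re-replication was detected as more nuclei of elevated Hoechst intensity after 48 hr exposure to compound (23 nL pinned per well of 250 cells).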
VP16 counter – VP16 counterscreen qHTS for inhibitors of ROR gamma transcriptional activity; actives 3.5% (n = 310,000); AID 2546, 2010; Potency, µM (doses to about 53.6 µM), for inactives: at the highest dose activity, negative = inhibition, most hits filed as inhibitors; Drosophila S2 Gal4-VP16 UAS-luciferase, luminescence, 20 h;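 further: Gal4-VP16 expression switched on by copper sulfate through the metallothionein promoter; potency means the concentration at half of the fitted maximal effect; on the % scale 0 is the no-effect control and ±100 the full control effect; nearly all actives have a fitted effect of over 50% in size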
An asterisk follows results filed as active; ? = inconclusive; / = no result given; [ ] = another dose, or the depositor's remark. In the library only some 11% were active in any assay of this set; here they are far more common. Unless noted, the call rests on the fitted dose curve; in most records, active means well fitted curve in the direction sought with a large enough effect; inconclusive means small, poorly fitted or top-dose-only effect, or another doubt; inactive means no such curve, though single readings can be large; an effect the other way counts as inactive or inconclusive.

SMILES	RORg inh	MCF10A rereplic	IL-1B inflam inh	SW480 rereplic	VP16 counter
NC(c1ccc(F)c(F)c1)c1nc(-c2cc(F)cc(F)c2)cs1 (centres undefined)	/	/	4.9	/	/
O=C(c1ccc(Cl)cc1)C1C2C(=O)N(c3ccccc3)C(=O)C2C2CCCN21 (centres undefined)	-31.4%	-10.0%	37.6	-12.0%	-3.4%
CC(C)CCCC(C)CCCC(C)CCCC(C)C(=O)O (centres undefined)	3.5%	/	/	/	-13.0%
O=C(Nc1ccccc1N1CCN(C(=O)c2ccccc2)CC1)c1ccc(Cl)cc1	33.4%	3.7%	?	?	-11.1%
COc1cc(SC)ccc1C(=O)Nc1ccc2c(c1)OCCO2	11.2µM*	?	?	23.6%	?
O=C(NCc1ccc(Cl)c(Cl)c1)c1cc(C2CCCCN2C(=O)c2ccccn2)on1 (centres undefined)	/	/	0.3	/	/
COCCn1c(SCC(=O)Nc2cccc(OC)c2)nnc1-c1ccc(Cl)cc1	-5.2%	19.3%	?	-2.5%	1.4%
CC(C)(C)OC(=O)N(Cc1ccccc1)Cc1ccc(OCc2cccc(NC(=O)C3CC3)c2)cc1	/	?	-13.5	?	/
NC(=O)c1nsc(C(=O)N(Cc2cccnc2)C(C(=O)NCc2ccc(F)cc2)c2ccc(F)cc2)c1N (centres undefined)	?	19.0%	-55.4*	15.2%	0.3%
CCN1CCCC1CNC(=O)C1CCN(Cc2nc(-c3cccc(Br)c3)oc2C)CC1 (centres undefined)	2.2%	?	-83.1*	?	-10.8%
O=[N+]([O-])c1ccc(N2CCN(C(=S)c3cccc([N+](=O)[O-])c3)CC2)cc1	4.4%	2.1%	-16.3	14.0%	-6.9%
O=c1cc(N2CCCCC2)c(-c2ccccc2)nn1Cc1ccccc1	8.7%	?	-99.5*	20.8%	-19.1%
Cc1ccc(CNC(=O)CC[C@H]2O[C@@H](n3cc(C)c(=O)[nH]c3=O)C[C@@H]2O)o1	/	/	-17.5	/	/
Cc1ccc(-c2c[nH]c(=S)n2-c2ccccc2F)cc1	1.58µM*	-2.0%	-1.9	-4.1%	5.01µM*
CC(=O)c1ccc(N2C(=O)C3C(C2=O)C(C(=O)c2ccc(Cl)cc2)N2CCCC32)cc1 (centres undefined)	?	11.6µM*	-108.9*	?	-23.6%
O=C(CCc1nc2ccccc2n1-c1ccccc1)NCCO	17.8%	1.2%	18.4	-0.2%	0.8%
CCn1c(=NC(=O)CSC(C)=O)sc2cc(OC)ccc21	10µM*	12.3%	25.1	-8.8%	?
Cc1cccc(NC(=S)NNC(=O)Cc2ccccc2)c1	11.2µM*	-1.4%	11.5	-106.4%	?
COc1ccc(CCc2ccc3ccccc3n2)cc1	/	18.4µM*	-1.5	-1.8%	/
CCC(CC)COC(=O)C1=C(C)NC(=O)NC1c1ccc(N(C)C)cc1 (centres undefined)	27.8%	-0.2%	?	1.9%	-20.6%
Cc1ccc(S(=O)(=O)Oc2ccc(/C=C(/NC(=O)c3ccccc3)C(=O)NCC(=O)O)cc2)cc1	-4.0%	-3.2%	-1.7	6.51µM*	4.8%
CCOc1cccc(=O)c2c(C)n(Cc3ccco3)c(C)c12	0.0%	-1.4%	-6.6	-5.7%	3.55µM*
Cc1ccc(NC(=O)C2CCN(S(C)(=O)=O)CC2)c(C)c1	-21.7%	4.11µM*	13.9	-42.4%	3.5%
CC1(C(=O)Nc2cnc3ccccc3c2)CCN1C(=O)c1ccccc1CCc1ccccc1 (centres undefined)	/	/	-9.8	/	/
O=C(CN1CCCC1)Nc1ccccc1Sc1ccccc1	10.1%	10.5%	9.3	2.8%	2.1%
SMILES	RORg inh	MCF10A rereplic	IL-1B inflam inh	SW480 rereplic	VP16 counter
Cc1ccc(CNC(=O)CSc2c3c(nc4cc(Cl)ccc24)CCCC3)o1	2.7%	?	-67.6*	?	1.3%
COC(=O)[C@@H]1C[C@@H]2CC[C@@H](O)C[C@@H]2N1Cc1ccc(C)s1	-14.6%	/	/	/	-11.6%
Nn1c(COc2ccccc2F)nnc1SCC(=O)NCC1CCCO1 (centres undefined)	/	/	-6.3	/	/
Cc1ccc(C2=CC(C)(c3ccc(C)cc3)Nc3nc(C(F)(F)F)nn32)cc1 (centres undefined)	11.5%	5.6%	-5.3	0.5%	?
O=C(CCl)N(Cc1ccccc1)c1ccccc1	11.2µM*	16.4µM*	-95.9*	5.8µM*	?
Nc1ccc2nc(-c3ccccc3)[nH]c2c1	12.6µM*	?	-2.3	2.3%	?
NC(=S)N/N=C1\CC(c2ccc3c(c2)OCCCO3)Oc2ccc(F)cc21 (centres undefined)	-4.7%	15.1%	-70.7*	-3.3%	0.562µM*
O=c1cccc(-c2ccc3ccccc3c2)o1	/	/	-6.2	/	/
COc1ccc(NC(=S)NN2C(C)CCCC2C)cc1 (centres undefined)	7.94µM*	0.0%	9.2	-6.7%	7.08µM*
COC(=O)[C@@]12C[C@@H](CC(=O)NCC3CCCCC3)C(=O)N(Cc3ccco3)C1=CCC(C)(C)C2	/	/	-2.2	/	/
COC(=O)N/N=C/c1c[nH]c2ccccc12	4.6%	0.5%	9.8	5.1%	3.5%
CC(C)(C)OC(=O)[C@H](Cc1ccccc1)NC(=O)c1nc[nH]c1C(=O)NC1CCN(C(=O)OC(C)(C)C)CC1	5.01µM*	5.3%	-5.9	-3.1%	7.08µM*
CC(=O)Nc1cccc(C(=O)N/N=C/c2ccc(F)cc2)c1	-29.8%	0.0%	0.0	-5.0%	-17.0%
NCCSc1c(-c2ccccc2)[nH]c2ccccc12	13.4%	28.6%	-21.4	4.5%	11.3%
CC(C)(C)OC(=O)N1CCN(C(c2ccnc3ccccc23)c2nnnn2-c2ccc3c(c2)OCCO3)CC1 (centres undefined)	/	/	5.8	/	/
COc1ccc(CCNC(=O)C(C)n2nc(C)c3c(C)n(-c4ccc(C)cc4)nc3c2=O)c(OC)c1 (centres undefined)	14.8%	-1.2%	-50.4*	?	-9.6%
COC12NC(=O)N(C)C1(OC)C(=O)N(C)C(=O)N2C (centres undefined)	7.4%	?	6.3	0.651µM*	-5.2%
O=C1c2cccc3cccc(c23)C(=O)N1CCN1CCN(CC(O)COc2ccccc2)CC1 (centres undefined)	-33.5%	6.3%	2.4	2.7%	-30.0%
CCOC(=O)C(=Cc1c[nH]c2ccc(S(=O)(=O)N(C)C)cc12)C(=O)OCC	?	?	-100.9*	11.5%	-15.8%
O=C(/C=C/c1ccc(F)cc1)NC(=S)N1CCN(c2ccccn2)CC1	2.51µM*	0.0%	-2.8	-0.7%	20µM*
CC(C)(C)c1ccc(-n2ncc3c2CCCC3NC(=O)c2cnccn2)cc1 (centres undefined)	-9.3%	18.7%	-81.8*	?	?
